a7 integrin act: qHTS for Activators of Integrin-Mediated Alleviation for Muscular Dystrophy; alpha7betagal myoblasts, beta-gal FDG fluorescence, 48 h; Potency, µM (top dose mostly 38.3 µM), inactives show top-dose activation, actives largely listed as activators; 0.064% of 350,000 active;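 note: 100% = response of the positive control SU9516; nearly all actives have a fitted effect of over 60% in size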
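Alpha7betagal+/- myoblasts (passage 13) were plated 16-24 hr, then exposed to compounds (1:260 dilution of DMSO stock) for 48 hours at 37C. After MPER lysis, β-galactosidase reporter activity was read as FDG fluorescence (ex 480/em 540) after 30 minutes.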
RORg inh: qHTS for inhibitors of ROR gamma transcriptional activity; 5.4% of 310,000 active; Nuclear receptor ROR-gamma (Mus musculus), P51450; Potency, µM (doses to about 53.6 µM), for the others: top-dose activity change, negative = inhibition, most hits filed as inhibitors; AID 2551, 2010; Drosophila S2 Gal4-RORgamma UAS-luciferase reporter, 20 h; note: % is set by controls: 0 for no effect and ±100 for the full control effect; nearly all actives have a fitted effect of over 60% in size
Target sequence (P51450 whole entry, looked up, the tested form may be a part): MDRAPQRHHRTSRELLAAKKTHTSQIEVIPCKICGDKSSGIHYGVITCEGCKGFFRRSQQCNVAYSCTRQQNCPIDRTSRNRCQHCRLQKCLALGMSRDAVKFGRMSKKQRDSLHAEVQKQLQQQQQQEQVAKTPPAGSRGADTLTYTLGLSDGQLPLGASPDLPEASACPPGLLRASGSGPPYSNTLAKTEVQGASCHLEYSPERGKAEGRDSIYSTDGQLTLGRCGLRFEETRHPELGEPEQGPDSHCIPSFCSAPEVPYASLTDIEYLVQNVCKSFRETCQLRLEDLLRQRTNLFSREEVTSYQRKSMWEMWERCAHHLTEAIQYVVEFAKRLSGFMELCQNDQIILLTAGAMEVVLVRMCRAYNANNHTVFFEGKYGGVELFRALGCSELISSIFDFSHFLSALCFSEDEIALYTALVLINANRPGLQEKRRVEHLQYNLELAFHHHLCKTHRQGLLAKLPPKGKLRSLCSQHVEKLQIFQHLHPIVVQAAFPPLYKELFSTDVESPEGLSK
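Drosophila Schneider cells stably carrying a metallothionein-driven Gal4 DBD–ROR gamma fusion and a UAS-Photinus luciferase reporter were exposed to compound for 1 hr, then induced with copper sulfate (700 uM final) for 20 hr at ambient temperature before luminescence reading.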
VP16 counter: VP16 counterscreen qHTS for inhibitors of ROR gamma transcriptional activity; Drosophila S2 Gal4-VP16 UAS-luciferase, luminescence, 20 h; Potency, µM (series often up to 53.6 µM), without a hit: at the top dose activity, negative = inhibition, actives largely listed as inhibitors; 3.5% of 310,000 active; AID 2546, 2010;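 note: Gal4-VP16 expression switched on by copper sulfate through the metallothionein promoter; % is set by controls: 0 for no effect and ±100 for the full control effect; nearly all actives have a fitted effect of over 50% in size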
Mito fusion act: qHTS Assay for Small Molecule Inhibitors of Mitochondrial Division or Activators of Mitochondrial Fusion. S. cerevisiae fusion-defective mutant growth rescue, CellTiterGlo 48 h. Potency, µM (top dose mostly 46.1 µM), for inactives: top-dose growth rescue (activation), usual class: activators. 0.23% of 320,000 active. AID 485298, 2010; note: % of control where 0% means no effect; nearly all actives have a fitted effect of over 45% in size
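Temperature-sensitive fusion-defective S. cerevisiae (e.g. fzo1-1, mgm1-5) were grown with compound in YPEG medium (3% ethanol, 3% glycerol) for 48 hours at 37C. Growth rescue was measured as viability by CellTiterGlo luminescence after 10 minutes at ambient.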
Chronic BCR inh: qHTS Assay to Find Inhibitors of Chronic Active B-Cell Receptor Signaling; ABC-DLBCL IkBa-CBG/CBR reporter, luminescence ratio, 4 h; AID 493014, 2011; 0.05% of 340,000 active; Potency, µM (top dose mostly 46.1 µM), for the others: at the top dose activity change, negative = inhibition, hits mostly inhibitors; active = well fitted inhibition curve with a large enough effect in the signal ratio, with a control signal flat, not every such curve was filed as active; inconclusive = small, poorly fitted or top-dose-only effect, or effect the other way, or a change in a side signal; the % refers to the signal ratio;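 note: plate controls were basal doxycycline-induced cells for no effect and cells given 10 µM MG132 for full effect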
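Cell line TMD8 (human ABC DLBCL), stably expressing tet-inducible CBG68-IkBa fusion and CBR; IMDM/0.5% FBS; cpd up to 46 uM; dox induction, 4 h, 37C/5% CO2; dual luminescence; green/red ratio; MG132 control.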
uPA surface inh: qHTS for Inhibitors of Cell Surface uPA Generation. cell surface uPA generation assay, qHTS. Potency, µM (doses to about 38.3 µM), without a hit: at the top dose activity change, negative = inhibition, hits mostly inhibitors. 0.31% of 330,000 active. AID 540303, 2011; active = well fitted inhibition curve with a large enough effect; inconclusive = small, poorly fitted or top-dose-only effect; inactive = no such curve, though single readings can be large or run the other way; tested in mouse RAW 264.7 cells; note: % is set by controls: 0 for no effect and ±100 for the full control effect; nearly all actives have a fitted effect of over 55% in size
Numbers without * were called inactive; ? = inconclusive; nt = no result shown; [ ] = dose if it differs, or a comment. Rows were chosen to be rich in hits. Some 5.5% of all compounds tested hit in one or more screens of this group. Unless noted, calls come from the whole dose curve; as a rule, active = well fitted curve in the direction sought with a large enough effect; inconclusive = small, poorly fitted or top-dose-only effect, or another doubt; inactive = no such curve, though single readings can be large; an effect the other way counts as inactive or inconclusive. Potency is the fitted concentration of half-maximal effect.

SMILES	a7 integrin act	RORg inh	VP16 counter	Mito fusion act	Chronic BCR inh	uPA surface inh
Cc1cnn(CCC(=O)NNC(=S)Nc2ccccc2)c1	10%	0.1µM*	1.1µM*	-2%	-3%	nt
S=C(Nc1ccc(Oc2ccccc2)cc1)NC1CCCCCC1	-23%	1.8µM*	3.2µM*	?	?	10%
COc1ccc2c(c1)C(NC(=O)C(F)(F)F)CC2=O (stereo not given)	8%	11%	?	-7%	?	-3%
O=C(CCCC(=O)Nc1ccccc1Br)N/N=C/c1c(F)cccc1Cl	7%	-30%	3%	1%	4%	2%
Cn1c(-c2ccccc2)cc(=O)cc1-c1ccccc1	18%	nt	nt	nt	nt	nt
COc1cccc(CN2CC34CC(c5ccc(C(C)=O)cc5)C(CC3S2(=O)=O)O4)c1 (stereo not given)	nt	8%	8%	nt	nt	nt
CC(C)Oc1ccc(C(=O)/C=C2/C(=O)Nc3ccccc32)cc1	-58%	10µM*	?	-90%	?	-10%
CN(C)CCn1c2c(c(SCC(=O)NCc3ccccc3)nc1=O)CCCC2	0%	nt	nt	1%	?	7%
CCC(C)C1/C=C\CCCC(=O)N1Cc1ccc(C)cc1 (stereo not given)	nt	1%	-5%	nt	nt	nt
O=[N+]([O-])c1ccc(Sc2cccc3cccnc23)c([N+](=O)[O-])c1	?	7.1µM*	7.1µM*	5%	?	10µM*
CC(NS(=O)(=O)c1ccccc1)C(=O)Nc1nccs1 (stereo not given)	1%	-21%	13%	7%	-2%	1%
c1ccc(-c2noc(C3CCCCC3)n2)nc1	2%	3.5µM*	-27%	-1%	-19%	-5%
COc1ccc(/C=C/c2ccc3cccc(O)c3n2)c(OC)c1OC	-64%	3.2µM*	?	8%	?	-4%
Cc1cccc(C)c1Nc1c(-c2ccccn2)nc2ccccn12	-8%	11µM*	-9%	-7%	?	4.5µM*
CCOC(=O)c1sc(NC(=O)c2cc(-c3ccccc3C)nc3ccccc23)c(C#N)c1C	0%	8.9µM*	8.9µM*	1%	?	-11%
C=CCc1cccc(C2Nc3ccccc3C(=O)N2O)c1O (stereo not given)	-19%	7.1µM*	?	2%	2%	0%
CCOc1ccc(NC(=O)CSC2=Nc3ccccc3C3=NC(CC(=O)NCc4ccccc4OC)C(=O)N23)cc1 (stereo not given)	nt	nt	nt	nt	11%	nt
Cc1cccc(-c2nc3scc(CCNS(=O)(=O)c4ccc5c(c4)OCCO5)n3n2)c1	nt	nt	nt	nt	-1%	nt
CC[C@H](C)[C@H](NC(=O)[C@H](Cc1ccccc1)NC(=O)[C@H](CCC(=O)O)NC(=O)[C@H](CCCCN)NC(=O)[C@H](C)NC(=O)[C@H](C)NC(=O)[C@H](CCC(N)=O)NC(=O)CNC(=O)[C@H](CCC(=O)O)NC(=O)[C@H](CC(C)C)NC(=O)[C@H](Cc1ccc(O)cc1)NC(=O)[C@H](CO)NC(=O)[C@H](CO)NC(=O)[C@@H](NC(=O)[C@H](CC(=O)O)NC(=O)[C@H](CO)NC(=O)[C@@H](NC(=O)[C@H](Cc1ccccc1)NC(=O)[C@@H](NC(=O)CNC(=O)[C@H](CCC(=O)O)NC(=O)[C@H](C)NC(=O)[C@@H](N)Cc1cnc[nH]1)[C@@H](C)O)[C@@H](C)O)C(C)C)C(=O)N[C@@H](C)C(=O)N[C@@H](Cc1c[nH]c2ccccc12)C(=O)N[C@@H](CC(C)C)C(=O)N[C@H](C(=O)N[C@@H](CCCCN)C(N)=O)C(C)C	nt	2%	-7%	nt	nt	nt
Cc1nn(C)cc1-c1n[nH]c(=S)n1-c1ccc(Cl)cc1	-14%	?	-4%	-8%	0%	2%
O=C(C=Cc1ccccc1)NCCNC(=O)C=Cc1ccccc1	8%	nt	nt	nt	nt	3%
CCOc1ccc(C(=O)Nc2ccc(N3CCN(C)CC3)cc2)cc1[N+](=O)[O-]	-30%	-1%	-17%[10 µM]	2%	6%	-5%
COc1cc(C(=O)N2CCN(c3ncnc4sc(C)c(C)c34)CC2)cc(OC)c1OC	-3%	?	4µM*	-1%	?	-12%
O=C(/C=C/c1ccco1)NC(=S)Nc1ccc(O)c(-c2nc3ccccc3s2)c1	2%	2µM*	2µM*	0%	-29%	4%
CSc1ccc(/C=N/n2c(C3CCCCC3)n[nH]c2=S)cc1	?	1.6µM*	?	-36%	10%	-1%
SMILES	a7 integrin act	RORg inh	VP16 counter	Mito fusion act	Chronic BCR inh	uPA surface inh
CC(=O)c1c(-c2ccccc2)[nH]c2ccccc12	-15%	?	2%	-9%	?	-9%
CC/C(=N\NC(=S)Nc1cc(C)ccc1C)c1ccc(OC(F)F)cc1	17%	?	-100%	25%	-11%	-4%
O=C(N/N=C/c1ccc2cccnc2c1)c1ccco1	?	?	11µM*	-6%	?	-11%
NC(=S)NN=C1c2cc(OCCN3CCOCC3)ccc2-c2ccc(OCCN3CCOCC3)cc21	-67%	1.3µM*	3.2µM*	16%	?	-10%
OCCN1CCN(C(c2ccc(Cl)cc2Cl)c2sc3nc(-c4ccco4)nn3c2O)CC1 (stereo not given)	nt	nt	nt	nt	-16%	nt
CCCCCC1=C2CNC(CCC)(C(=O)OC)C=C2C(C)C1=O (stereo not given)	nt	23%	-3%	nt	nt	nt
Cc1noc(C)c1C(=O)OCC(=O)C12CC3CC(CC(C3)C1)C2	22%	-10%	0%	-1%	0%	-1%
O=c1c2ccccc2nc(-c2ccccc2Cl)n1O	-24%	10µM*	?	19%	4%	1%
O=C(/C=C/c1cccs1)Nc1scc(-c2ccccc2)c1C(=O)O	-35%	10µM*	13µM*	5%	?	-8%
COc1ccc(/C=C/C(=O)NC(=S)N2CCOCC2)cc1	-5%	4µM*	?	-12%	-28%	-4%
CNc1nc(C)nc(-n2nc(C)cc2C)n1	8%	6.3µM*	?	-9%	0%	-1%
CN1/C(=C\P(=O)(N(C)C)N(C)C)C(C)(C)c2ccccc21	-49%	-39%	7.9µM*	2%	0%	-26%
Cc1cc(-c2nnc(CSc3nnc(NC(=O)c4ccc(C(C)(C)C)cc4)s3)o2)ccc1[N+](=O)[O-]	9%	20%	4%	2%	2%	-15%
CCC1Nc2ncnc(N3CCc4ccccc4C3)c2N(Cc2ccc(Cl)cc2)C1=O (stereo not given)	-30%	nt	nt	nt	?	?
CCOC(=O)Cc1cc(=O)n(-c2nc3ccccc3s2)[nH]1	7%	-21%	4%	-3%	2%	3%
COc1ccc(C2CC(c3ccccc3)Oc3cc(C)c(Cl)c(C)c32)cc1 (stereo not given)	nt	-7%	-2%	nt	nt	nt
CCNC(=S)N/N=C(\C)c1ccc(Cl)s1	12%	0.71µM*	1.4µM*	-14%	?	-8%
Cc1ccccc1NC(=O)c1ccc(F)c(S(=O)(=O)N2CCN(c3ccccc3F)CC2)c1	nt	nt	nt	nt	-7%	nt
COc1ccc([C@@H](OC)[C@@]2(Cc3ccc(O)cc3)N=C(N)N(C)C2=O)cc1	20%	nt	nt	-12%	1%	-26%
COc1ccccc1C(=O)Nc1cc(Cl)ccc1-n1cncn1	-26%	11µM*	-15%	5%	0%	3%
